The results in this text go back to the supplement of paper PMC13380429.

Structures are written as SMILES.

This assay has as its system Vero E6 infected with SARS-CoV-2. Kind of assay: morphology score (similarity to uninfected cells); higher = more like uninfected cells. The conditions noted are these: 24 h.
`O=C1c2ccccc2-c2c(NCCc3ccccc3)c(=O)[nH]c3cccc1c23` (10 µM) showed a morphology score of -0.00844.

With `CCn1c(-c2nonc2N)nc2cncc(CNC3CCNCC3)c21` (10 µM), the morphology score worked out at 0.371.

As for `CCOC(=O)c1c(O)nc2cccc3c2c1-c1ccccc1C3=O` (10 µM), the morphology score is -0.157.

As to `C[n+]1cc2c3c(ccc2c2ccc4cc5c(cc4c21)OCO5)OCO3` [sanguinarium-chloride] (10 µM), the morphology score was -0.0249.

For the molecule `Cc1cc(Cn2nnc3c(-c4ccco4)nc(N)nc32)ccc1N` [vipadenant] (10 µM), the morphology score was determined as 0.0562.

In turn, `FCc1ccc(OCCOc2ccc(Cl)cc2Cl)c(Cl)n1` (10 µM) displayed a morphology score of -0.0669.

In the case of `CC(C)Cc1ccc([C@@H](C)C(=O)NCCO)cc1` (racemic) [mabuprofen] (10 µM), the morphology score turned out to be 0.127.

The molecule `O=C(O)CCC(=O)OC[C@@H](NC(=O)C(Cl)Cl)[C@H](O)c1ccc([N+](=O)[O-])cc1` [chloramphenicol-sodium-succinate] (10 µM) returned a morphology score of 0.049.

The molecule `CCCCCS(=O)(=O)CCCCCCCCCCn1c(-c2ccc(O)cc2)c(C)c2cc(O)ccc21` (0.833333 µM) had a morphology score of 0.00616.

Take `COc1ccc(-c2ccc3c(N4CCOC[C@@H]4C)nc(N4CCOC[C@@H]4C)nc3n2)cc1CO` (0.833333 µM): the morphology score was -0.0692.

`COC(=O)[C@@H](N)CCCNC(=N)N[N+](=O)[O-]` (10 µM) returned a morphology score of 0.125.

On to `CS(=O)(=O)c1ccc(C2=C(c3ccccc3)C(=O)OC2)cc1` [rofecoxib] (10 µM), for which the morphology score was determined as 0.0705.

The molecule `C=Cc1c(C)c2cc3nc(c(CC(=O)O)c4[n-]c(cc5nc(cc1[n-]2)C(C)=C5CC)c(C)c4C(=O)O)[C@@H](CCC(=O)O)[C@@H]3C.[Cu+2]` [chlorophyllin-copper] (10 µM) came in with a morphology score of -0.0712.

Molecule `CN(C)CC(c1ccc(O)cc1)C1(O)CCCCC1` (stereo not given) [desvenlafaxine] (10 µM) yielded a morphology score of 0.0229.

For `CCCCNc1c(C(=O)OCC)c(C)nc2c1cnn2CC` [tracazolate] (10 µM), the morphology score was determined as 0.174.

On to `CC(C)C[C@H](NC(=O)CNC(=O)c1cc(Cl)ccc1Cl)B(O)O` [ixazomib] (0.833333 µM), for which the morphology score is -0.0337.

`O=C(O)CCC(=O)Nc1ccc(S(=O)(=O)Nc2nccs2)cc1` [succinylsulfathiazole] (10 µM) gave a morphology score of 0.0689.

The molecule `CCN1CCN(c2ccc(Nc3cc(N(C)C(=O)Nc4c(Cl)c(OC)cc(OC)c4Cl)ncn3)cc2)CC1` (0.833333 µM) showed a morphology score of -0.0528.

`CC#CCC(C)[C@H](O)/C=C/[C@@H]1[C@H]2C/C(=C/CCCC(=O)O)C[C@H]2C[C@H]1O` (stereo not given in full) [iloprost] (10 µM) returned a morphology score of 0.0115.

Molecule `CN1C2CCCC1CC(NC(=O)c1nn(C)c3ccccc13)C2` (stereo not given) [granisetron] (10 µM) registered a morphology score of -0.16.

In turn, `C#CC[C@H](c1nc2cc(Cl)ccc2c(=O)n1Nc1ccccc1)N(CCCN)C(=O)c1cccc(Cl)c1F` (0.833333 µM) displayed a morphology score of -0.0173.

For `c1ccc(C2CC2)c(OCC2=NCCN2)c1` [cirazoline] (10 µM), the morphology score came out at 0.0206.

In turn, `C=CC(=O)Nc1cccc(Oc2nc(Nc3ccc(N4CCN(C)CC4)cc3)ncc2Cl)c1` (10 µM) showed a morphology score of -0.115.

Molecule `O=C1c2c(O)ccc(O)c2C(=O)c2c(NCCNCCO)ccc(NCCNCCO)c21` [mitoxantrone] (0.833333 µM) had a morphology score of -0.00869.

For the molecule `O=c1[nH]cnc2nc[nH]c12` [hypoxanthine] (10 µM), the morphology score came out at 0.0617.

As for `CN(C)CC(=O)Nc1ccc2[nH]c(=O)c3ccccc3c2c1` (10 µM), the morphology score turned out to be 0.202.

`Clc1cccc(-n2nnnc2NCc2ccccc2Oc2ccccn2)c1Cl` (10 µM): the morphology score was -0.0586.

With `CN1CCN(c2ccc3[nH]c(-c4ccc5[nH]c(-c6ccc(O)cc6)nc5c4)nc3c2)CC1` [pibenzimol] (10 µM), the morphology score worked out at 0.0018.

Regarding `CCNC(=O)CC[C@H](N)C(=O)O` [L-theanine] (10 µM), the morphology score turned out to be 0.0421.

Molecule `COc1ccsc1CNCC[C@@]1(c2ccccn2)CCOC2(CCCC2)C1` (10 µM) showed a morphology score of -0.0456.

As to `O=C(O)CCN(O)C(=O)CCCCCCCCC1CC1` (10 µM), the morphology score is 0.0952.

Molecule `CCCCCCCCCCCCCCCC[n+]1ccccc1` [cetylpyridinium] (0.833333 µM) had a morphology score of 0.0939.

`CCCCCCCC/C=C\CCCCCCCC(N)=O` [oleamide] (10 µM) showed a morphology score of 0.242.

`Nc1nccc2c1ncn2C1C=C(CO)C(O)C1O` (stereo not given) [3-deazaneplanocin-A] (10 µM): the morphology score is -0.104.

As for `C=CCc1ccc(O)c(-c2cc(CC=C)ccc2O)c1` [magnolol] (10 µM), the morphology score is 0.249.

Molecule `COc1c(-c2ccc3cc(NS(C)(=O)=O)ccc3c2)cc(-n2ccc(=O)[nH]c2=O)cc1C(C)(C)C` [dasabuvir] (10 µM) registered a morphology score of 0.123.

`CCCCC/C=C\C/C=C\CCCCCCCC(=O)NCCCC(=O)O` [GABA-linoleamide] (10 µM) yielded a morphology score of 0.105.

In the case of `CN1[C@@H]2CC[C@H]1C[C@@H](OC(=O)C(CO)c1ccccc1)C2` (stereo not given in full) (10 µM), the morphology score was -0.21.

The molecule `CC(C)[C@](O)(c1ccc2cc(OC(F)F)c(OC(F)F)cc2c1)c1c[nH]nn1` (10 µM) had a morphology score of 0.165.

Take `CN(C)CCc1c[nH]c2ccc(C[C@H]3COC(=O)N3)cc12` [zolmitriptan] (10 µM): the morphology score is 0.127.
